Reference: PubChem BioAssay AID1159580 (chemical genetic matrix, 2015)
Screen size: about 5,500 compounds; about 2,000 (36%) were called active. About 18% were inconclusive and are not listed. Cut-off read from the data, not from the text of the source: active = normalized growth mostly below about 0.91 (no sharp cut-off); inconclusive = no clear call, values can overlap the other calls; inactive = mostly above about 0.92. This is one part of the list.

Test: chemical genetic growth profiling, strain panel (AID 1159580);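 note: tested at 20 µM; growth read once vehicle control cultures reached saturation at 30 °C; 1 = growth at the plate median or of vehicle wells; lower values mean less growth of the strain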
Conditions: growth OD

Measured: normalized growth

CC(C)(C)NCC(O)c1cc(Cl)c(N)c(Cl)c1 (centres undefined)
inactive: S. cerevisiae deletion strains, locus YJR043C, strain POL32, stronger effect = lower value 1.01 | S. cerevisiae deletion strains, locus YJR075W, strain HOC1, stronger effect = lower value 1.01 | S. cerevisiae deletion strains, locus YKL009W, strain mrt4, stronger effect = lower value 1 | S. cerevisiae deletion strains, locus YKL068W, stronger effect = lower value 1 | S. cerevisiae deletion strains, locus YKL085W, strain MDH1 (second series), stronger effect = lower value 1.01 | S. cerevisiae deletion strains, locus YKL085W, strain MDH1, stronger effect = lower value 1.01 | S. cerevisiae deletion strains, locus YKL160W, strain elf1, stronger effect = lower value 0.998 | S. cerevisiae deletion strains, locus YKL190W, strain CNB1, stronger effect = lower value 1 | S. cerevisiae deletion strains, locus YKR001C, strain vps1, stronger effect = lower value 1.01 | S. cerevisiae deletion strains, locus YKR026C, strain gcn3, stronger effect = lower value 0.999 | S. cerevisiae deletion strains, locus YKR091W, strain srl3, stronger effect = lower value 1 | S. cerevisiae deletion strains, locus YLL001W, strain dnm1, stronger effect = lower value 0.983 | S. cerevisiae deletion strains, locus YLL026W, stronger effect = lower value 0.992 | S. cerevisiae deletion strains, locus YLL041C, strain sdh2, stronger effect = lower value 1 | S. cerevisiae deletion strains, locus YLR027C, strain aat2, stronger effect = lower value 0.999 | S. cerevisiae deletion strains, locus YLR039C, strain RIC1, stronger effect = lower value 1.02 | S. cerevisiae deletion strains, locus YLR058C, strain SHM2, stronger effect = lower value 1.02 | S. cerevisiae deletion strains, locus YLR102C, strain apc9, stronger effect = lower value 0.992 | S. cerevisiae deletion strains, locus YLR221C, strain rsa3, stronger effect = lower value 1 | S. cerevisiae deletion strains, locus YLR258W, strain gsy2, stronger effect = lower value 0.993 | S. cerevisiae deletion strains, locus YLR262C, strain YPT6 (second series), stronger effect = lower value 0.999 | S. cerevisiae deletion strains, locus YLR262C, strain YPT6, stronger effect = lower value 1.05 | S. cerevisiae deletion strains, locus YLR268W, strain sec22, stronger effect = lower value 0.977 | S. cerevisiae deletion strains, locus YLR320W, strain mms22, stronger effect = lower value 0.996 | S. cerevisiae deletion strains, locus YLR330W, strain CHS5, stronger effect = lower value 1.01 | S. cerevisiae deletion strains, locus YLR342W, strain FKS1 (second series), stronger effect = lower value 1.02 | S. cerevisiae deletion strains, locus YLR342W, strain FKS1, stronger effect = lower value 1 | S. cerevisiae deletion strains, locus YLR357W, strain rsc2, stronger effect = lower value 1 | S. cerevisiae deletion strains, locus YLR370C, strain arc18, stronger effect = lower value 1 | S. cerevisiae deletion strains, locus YLR371W, strain rom2, stronger effect = lower value 0.991 | S. cerevisiae deletion strains, locus YLR384C, strain iki3, stronger effect = lower value 1 | S. cerevisiae deletion strains, locus YLR418C, strain cdc73, stronger effect = lower value 0.976 | S. cerevisiae deletion strains, locus YML016C, strain PPZ1, stronger effect = lower value 1.01 | S. cerevisiae deletion strains, locus YML032C, strain rad52, stronger effect = lower value 0.992 | S. cerevisiae deletion strains, locus YML120C, strain ndi1, stronger effect = lower value 1.01 | S. cerevisiae deletion strains, locus YML124C, strain tub3, stronger effect = lower value 0.999 | S. cerevisiae deletion strains, locus YMR058W, strain fet3, stronger effect = lower value 0.998 | S. cerevisiae deletion strains, locus YMR078C, strain ctf18, stronger effect = lower value 1 | S. cerevisiae deletion strains, locus YMR125W, strain sto1, stronger effect = lower value 0.99 | S. cerevisiae deletion strains, locus YMR129W, stronger effect = lower value 1.01 | S. cerevisiae deletion strains, locus YMR205C, strain PFK2, stronger effect = lower value 0.982 | S. cerevisiae deletion strains, locus YMR223W, strain ubp8, stronger effect = lower value 1 | S. cerevisiae deletion strains, locus YMR231W, strain pep5, stronger effect = lower value 1 | S. cerevisiae deletion strains, locus YMR263W, strain SAP30, stronger effect = lower value 1.01 | S. cerevisiae deletion strains, locus YMR307W, strain GAS1, stronger effect = lower value 0.995 | S. cerevisiae deletion strains, locus YNL067W, strain RPL9B, stronger effect = lower value 1.01 | S. cerevisiae deletion strains, locus YNL071W, strain lat1, stronger effect = lower value 1 | S. cerevisiae deletion strains, locus YNL128W, strain TEP1, stronger effect = lower value 1.02 | S. cerevisiae deletion strains, locus YNL153C, strain GIM3, stronger effect = lower value 1 | S. cerevisiae deletion strains, locus YNL209W, strain ssb2, stronger effect = lower value 1.01 | S. cerevisiae deletion strains, locus YNL233W, strain BNI4, stronger effect = lower value 1.01 | S. cerevisiae deletion strains, locus YNL248C, strain rpa49, stronger effect = lower value 1 | S. cerevisiae deletion strains, locus YNL250W, strain rad50, stronger effect = lower value 0.989 | S. cerevisiae deletion strains, locus YNL271C, strain bni1, stronger effect = lower value 0.99 | S. cerevisiae deletion strains, locus YNL298W, strain CLA4, stronger effect = lower value 0.992 | S. cerevisiae deletion strains, locus YNL307C, strain MCK1, stronger effect = lower value 0.996 | S. cerevisiae deletion strains, locus YNL322C, strain KRE1 (second series), stronger effect = lower value 0.997 | S. cerevisiae deletion strains, locus YNL322C, strain KRE1, stronger effect = lower value 1.01 | S. cerevisiae deletion strains, locus YNR049C, strain mso1, stronger effect = lower value 0.997 | S. cerevisiae deletion strains, locus YNR052C, strain pop2, stronger effect = lower value 1 | S. cerevisiae deletion strains, locus YOL006C, strain TOP1, stronger effect = lower value 1.05 | S. cerevisiae deletion strains, locus YOL012C, strain htz1 1.23 | S. cerevisiae deletion strains, locus YOL147C, strain pex11, stronger effect = lower value 1 | S. cerevisiae deletion strains, locus YOR001W, strain rrp6, stronger effect = lower value 0.99 | S. cerevisiae deletion strains, locus YOR061W, strain CKA2, stronger effect = lower value 1.01 | S. cerevisiae deletion strains, locus YOR069W, strain VPS5, stronger effect = lower value 1.01 | S. cerevisiae deletion strains, locus YOR070C, strain gyp1, stronger effect = lower value 0.994 | S. cerevisiae deletion strains, locus YOR080W, strain dia2, stronger effect = lower value 0.998 | S. cerevisiae deletion strains, locus YOR083W, strain WHI5, stronger effect = lower value 1 | S. cerevisiae deletion strains, locus YOR106W, strain vam3, stronger effect = lower value 0.996 | S. cerevisiae deletion strains, locus YOR136W, strain idh2, stronger effect = lower value 0.991 | S. cerevisiae deletion strains, locus YOR144C, strain elg1, stronger effect = lower value 0.999 | S. cerevisiae deletion strains, locus YOR184W, strain ser1, stronger effect = lower value 1 | S. cerevisiae deletion strains, locus YOR265W, strain rbl2, stronger effect = lower value 1 | S. cerevisiae deletion strains, locus YOR270C, strain vph1, stronger effect = lower value 0.958 | S. cerevisiae deletion strains, locus YOR290C, strain snf2, stronger effect = lower value 0.971 | S. cerevisiae deletion strains, locus YOR316C, strain cot1, stronger effect = lower value 1 | S. cerevisiae deletion strains, locus YPL051W, strain arl3, stronger effect = lower value 0.995 | S. cerevisiae deletion strains, locus YPL055C, strain LGE1, stronger effect = lower value 0.993 | S. cerevisiae deletion strains, locus YPL078C, strain atp4, stronger effect = lower value 0.991 | S. cerevisiae deletion strains, locus YPL106C, strain sse1, stronger effect = lower value 0.985 | S. cerevisiae deletion strains, locus YPL240C, strain hsp82, stronger effect = lower value 1.01 | S. cerevisiae deletion strains, locus YPL241C, strain CIN2, stronger effect = lower value 1 | S. cerevisiae deletion strains, locus YPR119W, strain clb2, stronger effect = lower value 0.999 | S. cerevisiae deletion strains, locus YPR141C, strain kar3, stronger effect = lower value 0.996 | S. cerevisiae deletion strains, locus YPR163C, strain tif3, stronger effect = lower value 0.999 | S. cerevisiae deletion strains, locus YPR167C, strain met16, stronger effect = lower value 0.994 | S. cerevisiae deletion strains, strain wtn01, stronger effect = lower value 0.971 | S. cerevisiae strains, strain wild type, stronger effect = lower value 1
